Shown is part of a subset that was picked to be rich in hits.
IL1B secr inh = qHTS for Inhibitors of Inflammasome Signaling: IL-1-beta AlphaLISA Primary Screen; hit rate 4.7% among 360,000; activity change, % at 57.5 µM; THP-1 LPS/ATP IL-1B secretion, AlphaLISA, 16 h; hits give low values; in the data active = activity change below about -50%; inconclusive = mostly about -30% to -49%
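THP-1 cells pretreated 1 hr with compounds (up to 57.5 uM final), then stimulated with LPS (250 ng/mL final) plus ATP (1.25 mM final); secreted IL-1B measured by AlphaLISA after 16 hr, decreased signal indicating inhibition.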
HT1080-NT tox = qHTS for induction of synthetic lethality in tumor cells producing 2HG: qHTS for the HT-1080-NT fibrosarcoma cell line; HT-1080-NT fibrosarcoma viability, CellTiter-Glo ATP luminescence, 48 h; Potency, µM (doses to about 46.1 µM), for the others: at the highest dose activity, negative = less viability, actives largely listed as cytotoxic; hit rate 1.6% among 360,000;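 also: NT is the 2HG producing partner of a matched IDH1 knockdown line; potency is read from the fitted curve at half-maximal effect; 0% = DMSO-treated cells and -100% = media-only wells without cells; nearly all actives have a fitted effect of over 55% in size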
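Toxicity toward the 2HG-producing NT line was scored as %Activity, normalised to DMSO and no-cell wells, from CellTiter-Glo luminescence after 48 hours' treatment.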
HT1080 IDH1KD tx = qHTS for induction of synthetic lethality in tumor cells producing 2HG: qHTS for the HT-1080-IDH1KD cell line. Potency, µM (top dose mostly 46.1 µM), for inactives: top-dose activity, negative = toxicity, most hits filed as cytotoxic. hit rate 2% among 360,000. HT-1080 IDH1 knockdown viability, ATP luminescence, 48 h. AID 686971, 2013;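 also: potency is read from the fitted curve at half-maximal effect; 0% = DMSO wells and -100% = cell-free medium wells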
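CellTiter-Glo luminescence after 48 h compound exposure at 37 degrees C of IDH1-knockdown HT-1080 cells in 5% FBS RPMI. %Activity scaled between DMSO wells and cell-free media wells, with curves fitted and assigned curve classes.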
12-LOX inh = Primary qHTS assay for inhibitors of human arachidonate 12S-lipoxygenase (ALOX12): Round 2; purified 12hLO, xylenol orange hydroperoxide absorbance; Potency, µM (titrated, usually from 108 µM), for the others: at the highest dose activity change, negative = inhibition, usual class: inhibitors; AID 1671190, 2021; Polyunsaturated fatty acid lipoxygenase ALOX12 (Homo sapiens), P18054; hit rate 1.1% among 580,000; also: potency is read from the fitted curve at half-maximal effect
Target sequence (P18054 whole entry, looked up): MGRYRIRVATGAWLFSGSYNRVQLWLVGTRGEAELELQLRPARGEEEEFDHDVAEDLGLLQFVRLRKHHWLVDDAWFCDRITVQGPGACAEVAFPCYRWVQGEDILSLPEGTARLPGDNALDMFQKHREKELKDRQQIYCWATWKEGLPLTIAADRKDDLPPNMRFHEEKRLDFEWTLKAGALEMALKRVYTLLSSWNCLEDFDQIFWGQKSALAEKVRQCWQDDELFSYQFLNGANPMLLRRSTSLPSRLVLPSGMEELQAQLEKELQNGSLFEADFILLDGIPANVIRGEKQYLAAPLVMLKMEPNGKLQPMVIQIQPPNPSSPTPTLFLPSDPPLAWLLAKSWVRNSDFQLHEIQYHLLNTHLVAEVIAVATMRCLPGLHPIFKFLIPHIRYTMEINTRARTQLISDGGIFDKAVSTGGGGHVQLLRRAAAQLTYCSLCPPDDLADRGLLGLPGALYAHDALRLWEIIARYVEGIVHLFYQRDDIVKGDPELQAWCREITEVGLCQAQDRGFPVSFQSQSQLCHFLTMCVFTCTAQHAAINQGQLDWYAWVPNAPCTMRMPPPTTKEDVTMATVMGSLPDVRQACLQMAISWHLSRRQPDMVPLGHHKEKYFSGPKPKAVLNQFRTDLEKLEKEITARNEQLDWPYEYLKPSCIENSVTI
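Hydroperoxide product was detected by ferrous iron/xylenol orange as the 573 to 405 nm absorbance ratio. Arachidonic acid at 40 uM (final) was turned over for 30 min at room temperature by 150 nM human 12hLO, pH 7.0 Hepes buffer, after 15 min compound preincubation.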
TDP1 cell CPT = qHTS for Inhibitors of human tyrosyl-DNA phosphodiesterase 1 (TDP1): qHTS in cells in presence of CPT. hit rate 12% among 420,000. AID 686979, 2013. Potency, µM (highest dose often 46.2 µM), without a hit: at the top dose activity change, negative = growth inhibition, actives largely listed as inhibitors. chicken DT40 Tdp1-/-;hTDP1 cells + 20 nM CPT, ATP luminescence, 48 h; also: potency is read from the fitted curve at half-maximal effect; nearly all actives have a fitted effect of over 55% in size
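Chicken DT40 Tdp1-/- cells complemented with human TDP1, 400 cells/well, exposed to compounds plus 20 nM camptothecin for at least 48 h at 37 C; viability read as ATP content by CellTiter-Glo luminescence.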
TDP1 cell noCPT = qHTS for Inhibitors of human tyrosyl-DNA phosphodiesterase 1 (TDP1): qHTS in cells in absence of CPT | DT40 Tdp1-/- hTDP1 cells, no CPT, ATP luminescence, 48 h | Potency, µM (titrated, usually from 46.2 µM), without a hit: at the highest dose activity change, negative = growth inhibition, most hits filed as inhibitors | hit rate 15% among 420,000; also: potency is read from the fitted curve at half-maximal effect; nearly all actives have a fitted effect of over 55% in size
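No-CPT arm: Tdp1-/-;hTDP1 DT40 cells (400/well) plus compounds, incubated ≥48 hr at 37 °C. Readout CellTiter-Glo luminescence.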
Starred values were filed as active, the others as inactive; ? = inconclusive; / = no result given; [ ] = another dose, or the depositor's remark. Unless noted, calls follow the shape of the dose curve; as a rule, active = well fitted curve in the direction sought with a large enough effect; inconclusive = small, poorly fitted or top-dose-only effect, or another doubt; inactive = no such curve, though single readings can be large; an effect the other way counts as inactive or inconclusive. Unless noted, % is scaled to controls: 0 for no effect and ±100 for the full control effect.

SMILES	IL1B secr inh	HT1080-NT tox	HT1080 IDH1KD tx	12-LOX inh	TDP1 cell CPT	TDP1 cell noCPT
Cc1cc(NCCN(C)C)n2nc(-c3cccs3)cc2n1	-100*	-2%	-8%	28%	-8%	-24%
Cn1c(=O)c2c(ncn2CCOc2cccc(Br)c2)n(C)c1=O	32	?	-14%	4%	8.2µM*	9.2µM*
O=C(CNc1cc([N+](=O)[O-])ccc1NCCO)Nc1cccc(S(=O)(=O)N2CCCCC2)c1	-21	-4%	-1%	347%	?	?
Cc1ccccc1NC(=O)c1c(NC(=O)Cc2ccccc2)sc2c1CCC2	/	/	/	-17%	?	?
Cc1sc2ncnc(NCCc3ccc(S(N)(=O)=O)cc3)c2c1C	-19	-20%	?	0%	2.9µM*	1.5µM*
FC(F)(F)c1cnc(Sc2nnc3ccccn23)c(Cl)c1	/	/	/	-7%	/	/
COc1ccc2nc(SCC(=O)NC3CCCCC3C)[nH]c2c1 (configuration not stated)	0	?	?	0%	16µM*	9.2µM*
COc1ccc(-c2noc(C3CCCN(C(=O)c4ccccc4C)C3)n2)cc1 (configuration not stated)	?	-14%	-18%	52%	16µM*	12µM*
CN1CCN(CC(=O)Nc2ccc(Cl)cc2Cl)CC1	-8	-7%	-1%	2%	-13%	-1%
CCCc1cc(=O)oc2c3c(cc(OCC(=O)NCCCn4ccnc4)c12)OC(C)(C)CC3	0	-12%	-9%	22%	16µM*	26µM*
CCN(c1ccccc1)S(=O)(=O)c1ccc(C(=O)Nc2cccc(C)n2)cc1	?	0%	-15%	-14%	23µM*	12µM*
CCOC(=O)C1=C[C@@H](CC)N(S(=O)(=O)c2ccc(C)cc2)[C@H]1c1cccs1	-6	?	?	-20%	15µM*	16µM*
COc1ccc(-n2nnc(C(=O)OCc3cc(C)ccc3C)c2C)cc1	/	/	/	85%	/	/
CC(=O)Nc1ccc(NC(=O)c2ccc(-c3c(C)noc3C)c3ccoc23)cc1	-5	-1%	-25%	-5%	21µM*	?
COC(=O)C1(Cc2cc(-c3ccc(OC)cc3OC)no2)CCN(C(=O)OC(C)(C)C)CC1	6	0%	7%	-3%	?	21µM*
CC1(C)N=C(N)N=C(N)N1c1ccc(OCCCOc2ccccc2)c(Cl)c1	?	?	2.1µM*	10%	1.8µM*	2.3µM*
COc1cc(CN(C(=O)c2cccc(NC(C)=O)c2)C2CC2)ccc1OC(F)F	/	/	/	-5%	/	/
CCCCCNC(=O)C(C1CC1)n1c(=O)c(-c2cc3ccccc3[nH]2)nc2ccccc21 (configuration not stated)	-3	?	?	?	?	?
COc1ccc(C(=O)c2ccc(C)cc2)c(OC)c1OC	18	?	18µM*	?	23µM*	18µM*
